“And” between values parts separate entries of the source, which are not always exact repeats. Equal entries are not always repeated. This is part of a sample that, as a whole, favours compounds with a hit. Of some 83,000 tested, about 20% had one in any assay.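 Each cell line was grown in a 96-well plate and treated with one concentration of compound for 48 hours. Values below 10 were considered active.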 The source made the active and inactive calls.

For the assay, the system named is HL-60(TB) leukemia. In words: NCI-60 one-dose screen, 48 h (100 = growth as untreated, 0 = no growth, -100 = all killed). The following applies: 10 µM unless noted.
`Cc1nc2ccccc2c(/C=C/c2ccc(Cl)cc2)c1C(=O)/C=C/c1ccc(Cl)cc1`: the growth was -34.6% (active).

For `CC(C)CCC(=O)[C@@H](C)[C@H]1[C@@H](OC2OCC(O)C(O)C2NS(C)(=O)=O)C[C@H]2[C@@H]3CC=C4C[C@@H](O)CC[C@]4(C)[C@H]3CC[C@]12C` (some centres undefined), the growth was 7.32% (active).

For `CC(C)Sc1ncnc2nc[nH]c12`, the growth is 95% (inactive).

As to `O=C(CN1CCOCC1)N1CCOCC1`, the growth was 101% (inactive) and 109% (inactive).

`NC(=S)c1c(N)n(C2OC(CO)C(O)C2O)c2ncnc(N)c12` (centres undefined): the growth is -43.6% (active).

With `CC(=O)OCC1OC(OCC2OC(OC(C)=O)C(OC(C)=O)C(OC(C)=O)C2OC(C)=O)C(OC(C)=O)C(OC(C)=O)C1OC(C)=O` (centres undefined), the growth is 115% (inactive).

Regarding `O=c1c(CNc2ccc(S(=O)(=O)Nc3nccs3)cc2)coc2ccccc12`, the growth was 89.6% (inactive).

On to `CCN(CC)CCOC(=O)c1cccnc1`, for which the growth is 101% (inactive).

On to `O=C(O)c1cc(=O)[nH]c(=O)[nH]1`, for which the growth was 109% (inactive) and 106% (inactive).

For the molecule `CC(=O)N1N=C(c2ccc(Cl)cc2)CC1c1cn(-c2ccccc2)nc1-c1ccc([N+](=O)[O-])cc1` (centres undefined), the growth was 121% (inactive).

For the molecule `COC(=O)C1(O)NC(=C(C#N)C#N)C(C#N)=C1C(=O)c1ccc(OC)c(OC)c1` (centres undefined), the growth was 79% (inactive).

On to `NC(Cc1ccc(O)cc1)C(=O)N/N=C/c1ccccc1O` (centres undefined), for which the growth is 93.7% (inactive).

Consider `COc1cc(CC#N)c([N+](=O)[O-])cc1OC`, for which the growth was 92.6% (inactive).

In the case of `CCO/C=N/C1=C(C#N)C(c2ccc(OC)cc2)c2sc3c(F)cccc3c2O1` (centres undefined), the growth was -9.87% (active).

For the molecule `CCN1CCN(C(=O)[C@]23CCC(C)(C)C[C@H]2C2=CC[C@@H]4[C@@]5(C)CC/C(=N/O)C(C)(C)[C@@H]5CC[C@@]4(C)[C@]2(C)CC3)CC1`, the growth is -9.73% (active).

`Cc1ccc(Nn2c(SCC(=O)Nc3nc(-c4ccccc4)cs3)nc(C)c2C)cc1`: the growth is 63.8% (inactive).

`CC(C)=CCC[C@](C)(O)[C@H]1CC[C@]2(C)[C@@H]1CC[C@@H]1[C@@]3(C)Cc4nccnc4C(C)(C)[C@@H]3CC[C@]12C`: the growth was 67.8% (inactive).

For `S=c1ccc2ccccc2[nH]1`, the growth was 85.3% (inactive) and 97.6% (inactive).

In the case of `COc1cc(/C=C/C(=O)c2ccc(Nc3ncnc4cc(OC)c(OC)cc34)cc2)cc(OC)c1`, the growth was 94.2% (inactive).

Turning to `O=C(NC(Cc1cn(Cc2ccccc2)cn1)C(=O)O)OCC1c2ccccc2-c2ccccc21` (centres undefined), the growth was 87.4% (inactive).

As for `COc1ccc2c(c1)C1=NN(C(=O)CO)[C@H](c3ccc(OC(F)(F)F)cc3)[C@@H]1CC2`, the growth was 104% (inactive).

In the case of `CN1CCN(CCCN2c3ccccc3Sc3ccc(Cl)cc32)CC1`, the growth is 98.9% (inactive) and 50.7% (inactive).

As for `CCOC(=O)c1ccc2c(c1)nc(-c1ccc(Cl)cc1)n2-c1cc(C(C)(C)C)[nH]n1`, the growth is -14.7% (active).

Regarding `CNCCNc1nc2ccccc2c2c(=O)c3cc(F)ccc3oc12`, the growth was 95.4% (inactive).

`Nc1ncnc2c1C(c1ccccc1)c1ccc3ccccc3c1O2` (centres undefined): the growth is 82.4% (inactive).

As to `COc1ccc(C(=O)NC(=O)Nc2cc3c(cc2F)/C(=C/c2[nH]c(C)c(CCC(=O)O)c2C)C(=O)N3)c(F)c1`, the growth was 20.9% (inactive).

Consider `C=COC(=O)CCOCC(CC)CCCC` (centres undefined), for which the growth was 91.8% (inactive).

Regarding `COc1cc(NS(C)(=O)=O)ccc1Cc1c2ccccc2nc2ccccc12`, the growth is -2.45% (active).

As to `[2H]C1([2H])[C@H](C)O[C@H](C)C([2H])([2H])N1c1ccc(NC(=O)c2cccc(-c3ccc(OC(F)(F)F)cc3)c2C)cn1`, the growth is 56.3% (inactive).

With `CCN(CC)CCCC(C)N(Cc1ccccc1)CC(O)c1ccc(Cl)cc1` (centres undefined), the growth is 101% (inactive) and 106% (inactive).

Turning to `COc1ccc(CCN2C(=O)CCC3=C2CCCC3=O)cc1OC`, the growth is 107% (inactive).

Turning to `Cc1ccc(S(=O)(=O)C2=C3C(=C(c4ccccc4)c4ccccc43)CN(S(=O)(=O)c3ccc(C)cc3)C2)cc1`, the growth was 65.7% (inactive).

For the molecule `N#Cc1c(-c2ccccc2)cc(-c2ccccc2)n(CCCC(=O)Nc2ccccc2N)c1=O`, the growth was 21.5% (inactive).

`CN(C)Cc1ccc[nH]1`: the growth was 109% (inactive).

For the molecule `CCc1ccc(Oc2c(-c3ccc(OCc4ccc(Cl)cc4)cc3O)n[nH]c2C(F)(F)F)cc1`, the growth was -6.99% (active).

As to `CCCCCn1ncc(-c2c(O)c(O)cc3c(O)c(-c4c(C)cc5c(-c6cnn(CCCCC)n6)c(O)c(O)cc5c4O)c(C)cc23)n1`, the growth was -22.3% (active).

As for `COc1ccc(-c2[nH]ncc2Nc2cc(OC)c(OC)c(OC)c2)cc1`, the growth was 31.6% (inactive).

On to `Cc1ccc(NCCN2CCCCC2)c2c(=O)c3ccccc3sc12`, for which the growth was 1.52% (active).

On to `Cc1cc(NS(=O)(=O)c2ccc(N=Nc3cc(N=Nc4ccc(S(=O)(=O)Nc5cc(C)nc(C)n5)cc4)c4c(NC(=O)C(Cl)Cl)cccc4c3OC(=O)C(Cl)Cl)cc2)nc(C)n1` (tested in a mixture with another compound), for which the growth is 116% (inactive) and 98.5% (inactive).

The values above are taken from PubChem BioAssay (NCI).
